Test results reported in PubChem BioAssay AID1159580 (chemical genetic matrix, 2015).
Out of some 5,500 compounds screened, about 2,000 (36%) were called active. Not shown: some 18% with an inconclusive outcome. Rule as the data show it: active = normalized growth mostly below about 0.91 (no sharp cut-off); inconclusive = no clear call, values can overlap the other calls; inactive = mostly above about 0.92. The list shows a part of the results.

Assay: chemical genetic growth profiling, strain panel (AID 1159580);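 also: tested at 20 µM; growth read once vehicle control cultures reached saturation at 30 °C; 1 = growth at the plate median or of vehicle wells; lower values mean less growth of the strain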
Settings: growth OD
[1] = S. cerevisiae deletion strains, locus YAL013W, strain DEP1, stronger effect = lower value
[2] = S. cerevisiae deletion strains, locus YBR229C, strain ROT2, stronger effect = lower value
[3] = S. cerevisiae deletion strains, locus YDL101C, strain DUN1, stronger effect = lower value
[4] = S. cerevisiae deletion strains, locus YDR150W, strain NUM1, stronger effect = lower value
[5] = S. cerevisiae deletion strains, locus YEL061C, strain CIN8, stronger effect = lower value
[6] = S. cerevisiae deletion strains, locus YGR078C, strain PAC10, stronger effect = lower value
[7] = S. cerevisiae deletion strains, locus YHR030C, strain SLT2, stronger effect = lower value
[8] = S. cerevisiae deletion strains, locus YJR043C, strain POL32, stronger effect = lower value
[9] = S. cerevisiae deletion strains, locus YJR075W, strain HOC1, stronger effect = lower value
[10] = S. cerevisiae deletion strains, locus YKL190W, strain CNB1, stronger effect = lower value
[11] = S. cerevisiae deletion strains, locus YLR039C, strain RIC1, stronger effect = lower value
[12] = S. cerevisiae deletion strains, locus YLR262C, strain YPT6, stronger effect = lower value
[13] = S. cerevisiae deletion strains, locus YMR263W, strain SAP30, stronger effect = lower value
[14] = S. cerevisiae deletion strains, locus YMR307W, strain GAS1, stronger effect = lower value
[15] = S. cerevisiae deletion strains, locus YNL153C, strain GIM3, stronger effect = lower value
[16] = S. cerevisiae deletion strains, locus YNL322C, strain KRE1, stronger effect = lower value
[17] = S. cerevisiae deletion strains, locus YOL006C, strain TOP1, stronger effect = lower value
[18] = S. cerevisiae deletion strains, locus YPL055C, strain LGE1, stronger effect = lower value
[19] = S. cerevisiae deletion strains, locus YPL241C, strain CIN2, stronger effect = lower value

Measured: normalized growth

O=C(O)c1nccnc1C(=O)O
inactive: [1] 0.993 | [2] 0.991 | [3] 0.988 | [4] 0.924 | [5] 0.994 | [6] 1 | [7] 1.02 | S. cerevisiae deletion strains, locus YHR087W, strain rtc3, stronger effect = lower value 1.02 | [8] 0.972 | [9] 0.988 | [10] 1.01 | [11] 1.01 | S. cerevisiae deletion strains, locus YLR058C, strain SHM2 (second series), stronger effect = lower value 1.01 | S. cerevisiae deletion strains, locus YLR085C, strain ARP6, stronger effect = lower value 1.01 | [12] 1.03 | S. cerevisiae deletion strains, locus YML094W, strain GIM5, stronger effect = lower value 1.01 | S. cerevisiae deletion strains, locus YMR219W, strain ESC1, stronger effect = lower value 1.01 | [13] 0.991 | [14] 0.992 | [15] 1 | S. cerevisiae deletion strains, locus YNL298W, strain CLA4 (second series), stronger effect = lower value 1.01 | [16] 1.01 | S. cerevisiae deletion strains, locus YNR030W, strain Alg12, stronger effect = lower value 1.05 | [17] 1.06 | [18] 0.951 | [19] 1.01 | S. cerevisiae deletion strains, locus YPR135W, strain CTF4, stronger effect = lower value 1.05

COP(=O)(OC)OC(Br)C(Cl)(Cl)Br (stereo not drawn)
inactive: [1] 0.966 | S. cerevisiae deletion strains, locus YBR021W, strain FUR4, stronger effect = lower value 1.04 | [2] 0.947 | S. cerevisiae deletion strains, locus YCL029C, strain bik1, stronger effect = lower value 0.997 | S. cerevisiae deletion strains, locus YDL035C, strain GPR1, stronger effect = lower value 0.984 | S. cerevisiae deletion strains, locus YDL074C, strain BRE1, stronger effect = lower value 0.961 | [3] 0.988 | S. cerevisiae deletion strains, locus YDL134C, strain PPH21, stronger effect = lower value 0.994 | S. cerevisiae deletion strains, locus YDL185W, strain tfp1, stronger effect = lower value 0.989 | S. cerevisiae deletion strains, locus YDL192W, strain arf1, stronger effect = lower value 1 | S. cerevisiae deletion strains, locus YDR101C, strain arx1, stronger effect = lower value 0.999 | [4] 0.984 | S. cerevisiae deletion strains, locus YDR162C, strain NBP2, stronger effect = lower value 0.988 | S. cerevisiae deletion strains, locus YDR318W, strain mcm21, stronger effect = lower value 1 | S. cerevisiae deletion strains, locus YDR388W, stronger effect = lower value 1.01 | S. cerevisiae deletion strains, locus YDR502C, strain sam2, stronger effect = lower value 1 | [5] 0.993 | S. cerevisiae deletion strains, locus YER110C, stronger effect = lower value 0.993 | S. cerevisiae deletion strains, locus YER155C, strain BEM2, stronger effect = lower value 1 | S. cerevisiae deletion strains, locus YER167W, strain BCK2, stronger effect = lower value 0.981 | S. cerevisiae deletion strains, locus YGL078C, strain dbp3, stronger effect = lower value 1.01 | S. cerevisiae deletion strains, locus YGL086W, strain mad1, stronger effect = lower value 0.989 | S. cerevisiae deletion strains, locus YGL248W, strain PDE1, stronger effect = lower value 0.968 | [6] 0.987 | S. cerevisiae deletion strains, locus YGR135W, strain pre9, stronger effect = lower value 1.01 | S. cerevisiae deletion strains, locus YGR229C, strain SMI1, stronger effect = lower value 0.996 | S. cerevisiae deletion strains, locus YGR252W, strain gcn5, stronger effect = lower value 1.06 | [7] 1.01 | S. cerevisiae deletion strains, locus YHR079C, strain IRE1 (second series), stronger effect = lower value 0.995 | S. cerevisiae deletion strains, locus YHR094C, strain hxt1, stronger effect = lower value 1.01 | S. cerevisiae deletion strains, locus YHR129C, strain ARP1, stronger effect = lower value 0.969 | S. cerevisiae deletion strains, locus YHR200W, strain rpn10, stronger effect = lower value 0.997 | S. cerevisiae deletion strains, locus YIL066C, strain RNR3, stronger effect = lower value 0.984 | S. cerevisiae deletion strains, locus YIL073C, strain SPO22, stronger effect = lower value 1.06 | S. cerevisiae deletion strains, locus YIL125W, strain kgd1, stronger effect = lower value 1 | S. cerevisiae deletion strains, locus YIR030C, strain dcg1, stronger effect = lower value 1.01 | S. cerevisiae deletion strains, locus YJL095W, strain BCK1, stronger effect = lower value 1 | S. cerevisiae deletion strains, locus YJL134W, strain LCB3, stronger effect = lower value 0.994 | S. cerevisiae deletion strains, locus YJL168C, strain set2, stronger effect = lower value 0.997 | S. cerevisiae deletion strains, locus YJL187C, strain SWE1 (second series), stronger effect = lower value 0.965 | [8] 0.999 | [9] 0.964 | S. cerevisiae deletion strains, locus YKL009W, strain mrt4, stronger effect = lower value 0.948 | S. cerevisiae deletion strains, locus YKL068W, stronger effect = lower value 0.995 | S. cerevisiae deletion strains, locus YKL085W, strain MDH1 (second series), stronger effect = lower value 1.01 | S. cerevisiae deletion strains, locus YKL085W, strain MDH1, stronger effect = lower value 1.01 | [10] 0.997 | S. cerevisiae deletion strains, locus YKR001C, strain vps1, stronger effect = lower value 1.01 | [11] 0.997 | S. cerevisiae deletion strains, locus YLR058C, strain SHM2, stronger effect = lower value 0.979 | S. cerevisiae deletion strains, locus YLR102C, strain apc9, stronger effect = lower value 0.994 | [12] 0.99 | S. cerevisiae deletion strains, locus YLR268W, strain sec22, stronger effect = lower value 1.01 | S. cerevisiae deletion strains, locus YLR330W, strain CHS5, stronger effect = lower value 0.988 | S. cerevisiae deletion strains, locus YLR342W, strain FKS1 (second series), stronger effect = lower value 0.98 | S. cerevisiae deletion strains, locus YLR371W, strain rom2, stronger effect = lower value 0.999 | S. cerevisiae deletion strains, locus YLR418C, strain cdc73, stronger effect = lower value 0.987 | S. cerevisiae deletion strains, locus YML016C, strain PPZ1, stronger effect = lower value 0.989 | S. cerevisiae deletion strains, locus YML032C, strain rad52, stronger effect = lower value 1.01 | S. cerevisiae deletion strains, locus YML124C, strain tub3, stronger effect = lower value 1.01 | S. cerevisiae deletion strains, locus YMR078C, strain ctf18, stronger effect = lower value 1.02 | S. cerevisiae deletion strains, locus YMR223W, strain ubp8, stronger effect = lower value 1 | [13] 0.989 | [14] 1.02 | S. cerevisiae deletion strains, locus YNL067W, strain RPL9B, stronger effect = lower value 0.974 | S. cerevisiae deletion strains, locus YNL128W, strain TEP1, stronger effect = lower value 0.957 | [15] 0.971 | S. cerevisiae deletion strains, locus YNL233W, strain BNI4, stronger effect = lower value 0.978 | S. cerevisiae deletion strains, locus YNL250W, strain rad50, stronger effect = lower value 0.999 | S. cerevisiae deletion strains, locus YNL271C, strain bni1, stronger effect = lower value 1.01 | S. cerevisiae deletion strains, locus YNL298W, strain CLA4, stronger effect = lower value 1.01 | S. cerevisiae deletion strains, locus YNL307C, strain MCK1, stronger effect = lower value 1.02 | [16] 0.987 | S. cerevisiae deletion strains, locus YNR052C, strain pop2, stronger effect = lower value 1.01 | [17] 1.04 | S. cerevisiae deletion strains, locus YOL012C, strain htz1 1.23 | S. cerevisiae deletion strains, locus YOL147C, strain pex11, stronger effect = lower value 1.01 | S. cerevisiae deletion strains, locus YOR061W, strain CKA2, stronger effect = lower value 0.973 | S. cerevisiae deletion strains, locus YOR069W, strain VPS5, stronger effect = lower value 0.998 | S. cerevisiae deletion strains, locus YOR136W, strain idh2, stronger effect = lower value 1 | S. cerevisiae deletion strains, locus YOR144C, strain elg1, stronger effect = lower value 1 | S. cerevisiae deletion strains, locus YOR184W, strain ser1, stronger effect = lower value 1.01 | S. cerevisiae deletion strains, locus YOR316C, strain cot1, stronger effect = lower value 0.992 | [18] 0.99 | [19] 0.998 | S. cerevisiae deletion strains, locus YPR119W, strain clb2, stronger effect = lower value 1.01 | S. cerevisiae deletion strains, locus YPR141C, strain kar3, stronger effect = lower value 0.993 | S. cerevisiae deletion strains, locus YPR163C, strain tif3, stronger effect = lower value 1 | S. cerevisiae deletion strains, locus YPR167C, strain met16, stronger effect = lower value 0.99 | S. cerevisiae deletion strains, strain wtn01, stronger effect = lower value 1 | S. cerevisiae strains, strain wild type, stronger effect = lower value 0.994
